Experimental data: the supplement of paper PMC10681739

Columns and labels:
RUNX1 [1] = target: RUNX1 (UniProt Q01196); test: RUNX1 binding intensity (PBM fluorescence), RUNX1 alone (arbitrary fluorescence units); higher = stronger binding; conditions: RUNX1 concentration 2 nM; ETS1 concentration 0 nM
Procedure: (§1)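 Cooperative gcPBM on 36-bp genomic probes with neighbouring ETS1 and RUNX1 sites. Recombinant human RUNX1 (2 nM) was incubated alone or with ETS1 (25 nM) and detected with anti-RUNX1 antibody plus Alexa488 secondary. Values are medians over 4 replicate spots; the RUNX1+ETS1 data were normalised to the RUNX1-only data. The probes sit in constant array flanks that are not printed.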

ETS1 = target: T1, ETS1 (UniProt P14921); test: ETS1 binding intensity (PBM fluorescence) in presence of RUNX1, normalised to ETS1-only experiment (arbitrary fluorescence units); higher = stronger binding; conditions: ETS1 concentration 1 nM; RUNX1 concentration 25 nM
T1 sequence: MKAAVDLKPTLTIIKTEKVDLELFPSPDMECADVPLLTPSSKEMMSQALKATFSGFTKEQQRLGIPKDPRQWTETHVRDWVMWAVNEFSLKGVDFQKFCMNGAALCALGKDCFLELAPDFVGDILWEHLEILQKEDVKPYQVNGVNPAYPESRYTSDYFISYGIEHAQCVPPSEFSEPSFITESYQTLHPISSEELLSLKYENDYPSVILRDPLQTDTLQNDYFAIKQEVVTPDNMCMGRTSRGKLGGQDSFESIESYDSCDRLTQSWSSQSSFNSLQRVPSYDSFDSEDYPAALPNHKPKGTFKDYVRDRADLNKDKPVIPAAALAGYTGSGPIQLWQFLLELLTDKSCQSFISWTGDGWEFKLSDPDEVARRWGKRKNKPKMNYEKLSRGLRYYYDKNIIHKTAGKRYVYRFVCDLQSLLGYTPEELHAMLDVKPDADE

RUNX1 [2] = target: RUNX1 (UniProt Q01196); test: RUNX1 binding intensity (PBM fluorescence) in presence of ETS1, normalised to RUNX1-only experiment (arbitrary fluorescence units); higher = stronger binding; conditions: RUNX1 concentration 2 nM; ETS1 concentration 25 nM
Procedure: as §1
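Wherever RUNX1 binding intensity (PBM fluorescence) in presence of ETS1, normalised to RUNX1-only experiment is given: Full-length recombinant human ETS1 or RUNX1 bound to double-stranded 36-bp genomic probes on microarrays, detected by protein-specific primary antibody and Alexa488 secondary, spot fluorescence as median of four replicate spots.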
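Wherever RUNX1 binding intensity (PBM fluorescence), RUNX1 alone is given: Full-length recombinant human RUNX1 bound to double-stranded 36-bp genomic probes on a high-density microarray, scored as Alexa488 fluorescence per spot via anti-RUNX1 antibody, median of four replicate spots.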

Chain of RUNX1 (Q01196 whole entry): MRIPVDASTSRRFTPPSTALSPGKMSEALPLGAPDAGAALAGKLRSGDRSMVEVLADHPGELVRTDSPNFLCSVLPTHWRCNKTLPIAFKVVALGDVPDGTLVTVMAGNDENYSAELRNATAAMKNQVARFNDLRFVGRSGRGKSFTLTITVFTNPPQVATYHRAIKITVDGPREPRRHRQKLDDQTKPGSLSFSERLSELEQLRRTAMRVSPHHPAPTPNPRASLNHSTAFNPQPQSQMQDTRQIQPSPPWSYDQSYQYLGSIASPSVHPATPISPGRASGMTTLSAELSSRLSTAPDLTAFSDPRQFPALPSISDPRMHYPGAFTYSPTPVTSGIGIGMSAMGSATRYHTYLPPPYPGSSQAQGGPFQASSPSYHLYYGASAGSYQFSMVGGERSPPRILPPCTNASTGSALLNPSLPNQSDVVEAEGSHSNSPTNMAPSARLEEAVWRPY

Sequence | RUNX1 binding intensity (RUNX1 [1]) | ETS1 binding intensity (ETS1) | RUNX1 binding intensity (RUNX1 [2])
CTTTGCTGCCGCCTTCCTGTGCGGGGCCGTGGCGGC | 720 | 389 | 1020
CATGACGAAGGGGAAGGATGTGGTTTGAGGGCAGCA | 847 | 8460 | 1310
AGTACGATGGGAGGAAGTGGTTTGTAAGAGGAGGAC | 640 | 3390 | 1490
ATCACAAGCAGAGGATGTGGTTAGTGTTTCGTTCCA | 995 | 5580 | 2160
TAAAGAAACAGGATGACTGTGGTTTACTGCGAGCAT | 830 | 1000 | 1150
TTCTGCTACATCCTGCCCACTCCCTGTGGCTTCCAC | 1380 | 1060 | 3270
GCCCTGACCCACATCCTGCCGCAGCCTGCTTGTCCT | 1520 | 1350 | 7030
ACTCACTTCCGTTTAGCTTATCAACCACCAAGAGAC | 1390 | 1060 | 3210
CGGGCTGGGAGGAAGTGATGGCTGACCACAGAGGAG | 1000 | 4610 | 1570
GCTGTCCGTTTCCGAGATGTTAATGCGGGATCTTGC | 920 | 402 | 988
CGGGTGGTGGCAGGATGTGGGTAGGGGGCCAGGCGA | 895 | 6860 | 2560
TGGCGCTTCCTGTCGCTACCGCTGCGGCCCAGGGCC | 755 | 763 | 1860
TGGCTTTGCAGAAGGAAGCTGTGGTTTCTGGTCTTC | 869 | 3340 | 1010
CCTTTACTTCCTTTTACTTCTAACCACAGAATTAAA | 7760 | 1810 | 14200
ACAAGAGGAAGTGAGTCTACCCATGATGCGGTCACA | 891 | 4460 | 1440
GGGGAAGAGGGGAGGATGTCTGAGGTTTTAATTGTA | 861 | 689 | 793
CAGTTTGCCCCGGATGTTGACCGCCTTGAAGTCGTA | 910 | 4900 | 1380
GCTGCTTCCGGCCGCTGGTCGCAGGGCTGCGGGACT | 677 | 1000 | 1760
CCGGGTAGGATCCGGTTGCCTTTCTGCGGTGGAGGA | 848 | 798 | 1480
CGGGGATGGGATTTCCGGTGGTTTTTCTTCACTTTC | 851 | 4760 | 3240
GCCGCTGGGTAGGCGGAAGTAGCCGCAGGCATGGCA | 760 | 7400 | 1000
GCAGTGCAGGAAGTGCTTTGTGTGGTACAATCCCAA | 759 | 2110 | 1030
